Measured values: PubChem BioAssay (EPA / NIEHS)
The source made the active and inactive calls. The calls were made as follows: active = hit-call score of the fitted dose curve at least 0.9, where 1 is the maximum; inactive = score below 0.9.

Key:
[1] = APR_HepG2_P-H2AX_72hr: Apredica 72-hour HepG2 Assay for H2AX Phosphorylation (AID 2282916); conditions: imaging, actives raise or lower the signal;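 also: phospho-histone H2A.x immunostain intensity per cell marking DNA damage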
How it was run: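 HepG2 human liver cells were exposed for 72 hr to compounds at 0.39–200 uM (10 concentrations, duplicate per plate) in 0.5% v/v DMSO. Fixed, permeabilized cells were immunolabeled for phospho-histone H2A.x with Hoechst 33342 and imaged by HCS fluorescence; bidirectional fit versus DMSO.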

[2] = APR_HepG2_MitoMembPot_72hr: Apredica 72-hour HepG2 Assay for Mitochondrial Membrane Potential (AID 2282917); conditions: imaging, actives raise or lower the signal
How it was run: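 HepG2 cells dosed 72 hr with compound at 0.39–200 uM in duplicate, 0.5% v/v DMSO final. Mitochondria stained with 250 nM MitoTracker Red CMXRos for 30 min before formaldehyde fixation, imaged by high-content fluorescence; bidirectional fit versus DMSO.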

[3] = APR_HepG2_MitoticArrest_72hr: Apredica 72-hour HepG2 Assay for Mitotic Arrest (AID 2282918); conditions: high-content imaging, actives raise or lower the signal
How it was run: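 HepG2 cells were exposed for 72 hr to compound at 0.39–200 uM (10 concentrations, duplicate) in 0.5% v/v DMSO, fixed in 3.7% formaldehyde, immunostained for phospho-histone H3 with Hoechst 33342 and imaged by high-content fluorescence; bidirectional fits versus DMSO.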

[4] = APR_HepG2_MicrotubuleCSK_72hr: Apredica 72-hour HepG2 Assay for Microtubule CSK Stabilty (AID 2282919); conditions: HepG2 microtubule cytoskeleton, high-content imaging, actives raise or lower the signal
How it was run: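 HepG2 cells were exposed 72 hr to compound at 0.39–200 uM in duplicate (0.5% DMSO final), then fixed and permeabilized. Alpha-tubulin immunofluorescence was imaged by high-content microscopy, with bidirectional fitting against DMSO and taxol as positive control.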

[5] = APR_HepG2_P-H2AX_24hr: Apredica 24-hour HepG2 Assay for H2AX Phosphorylation (AID 2282920); conditions: high-content imaging, actives raise or lower the signal
How it was run: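 HepG2 human liver cells were exposed for 24 hr to compounds at 0.39–200 uM in duplicate, with 0.5% v/v DMSO final. Fixed cells were immunostained for phospho-histone H2A.x plus Hoechst 33342, imaged by HCS fluorescence, and fitted bidirectionally against DMSO.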

[6] = APR_HepG2_StressKinase_72hr: Apredica 72-hour HepG2 Assay for Stress Kinase (AID 2282921); conditions: HepG2 stress kinase (phospho-c-Jun) imaging, actives raise or lower the signal
How it was run: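 Cells were exposed for 72 h to ten concentrations (0.39–200 uM, duplicate) at 0.5% v/v DMSO final, then fixed with 3.7% formaldehyde, permeabilized and immunostained for phospho-c-Jun (Cy3 secondary) with Hoechst nuclear counterstain.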

[7] = APR_HepG2_p53Act_72hr: Apredica 72-hour HepG2 Assay for p53 Activation (AID 2282923); conditions: high-content imaging, actives raise or lower the signal;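 also: average cellular p53 protein immunofluorescence intensity in HepG2 cells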
How it was run: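 Cells were dosed for 72 hr with compounds at 0.39–200 uM in duplicate (final DMSO 0.5% v/v), then fixed in 3.7% formaldehyde, permeabilized with Triton X-100 and immunostained for p53 (Cy5) with Hoechst 33342 nuclear counterstain.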

[8] = APR_HepG2_MitoMass_72hr: Apredica 72-hour HepG2 Assay for Mitochondrial Mass (AID 2282924); conditions: high-content imaging, actives raise or lower the signal;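 also: MitoTracker Red CMXRos stain intensity per cell imaged as mitochondrial mass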
How it was run: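 HepG2 cells dosed 72 hr at 0.39–200 uM (0.5% DMSO), in duplicate. MitoTracker Red CMXRos 250 nM loaded 30 min before formaldehyde fixation; high-content fluorescence imaging, bidirectional fit versus DMSO.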

[9] = APR_HepG2_NuclearSize_72hr: Apredica 72-hour HepG2 Assay for Nuclear Size (AID 2282925); conditions: high-content imaging, actives raise or lower the signal
How it was run: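 HepG2 cells dosed 72 h at 0.39–200 uM (10 concentrations, duplicate) in 0.5% v/v DMSO final. Fixed, Hoechst 33342-stained nuclei imaged; nuclear diameter measured by automated image analysis. Bidirectional fit versus DMSO.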

[10] = ATG_CRE_CIS: Attagene CIS-FACTORIAL HepG2 Assay for human cAMP Responsive Element (CRE) binding protein 3 (AID 2282926); conditions: HepG2 CRE cis-reporter, Attagene multiplexed mRNA; actives raise or lower the signal
How it was run: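 HepG2 cells transiently transfected with a multiplexed reporter library (CRE-driven unit among them) were dosed for 24 h. Reporter mRNA was quantified by RT-PCR, fluorescent labelling, HpaI digestion and capillary electrophoresis, with bidirectional fitting against DMSO baseline.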

[11] = target: CCAAT/enhancer-binding protein beta (Homo sapiens) (UniProt P17676); test: ATG_C_EBP_CIS: Attagene CIS-FACTORIAL HepG2 Assay for human CCAAT/Enhancer Binding Protein (C/EBP) beta (AID 2282927); conditions: HepG2 Attagene cis-factorial transcription factor reporter; actives raise or lower the signal
Sequence of CCAAT/enhancer-binding protein beta (Homo sapiens) (P17676 whole entry, looked up): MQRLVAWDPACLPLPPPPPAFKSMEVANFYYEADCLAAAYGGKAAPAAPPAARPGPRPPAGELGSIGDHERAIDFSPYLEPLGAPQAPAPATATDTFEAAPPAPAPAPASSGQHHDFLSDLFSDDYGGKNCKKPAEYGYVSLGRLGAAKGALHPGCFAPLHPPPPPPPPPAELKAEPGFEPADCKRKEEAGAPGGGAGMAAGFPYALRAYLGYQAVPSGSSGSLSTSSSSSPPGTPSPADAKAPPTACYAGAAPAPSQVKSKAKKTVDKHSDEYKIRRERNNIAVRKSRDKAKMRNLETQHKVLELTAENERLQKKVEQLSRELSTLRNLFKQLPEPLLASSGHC
How it was run: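 Transiently transfected HepG2 (MRTU library, endogenous TF-driven promoters); 24 h dosing; total RNA → oligo(dT) RT → PCR → 6-FAM primer extension → HpaI digest → CE; fit bidirectionally vs DMSO.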

[12] = ATG_CMV_CIS: Attagene CIS-FACTORIAL HepG2 Assay for human CMV (Internal Marker) (AID 2282928); conditions: HepG2 CMV promoter reporter, transcription factor profiling; actives raise or lower the signal;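 also: endpoint acts as a background internal control marker rather than a target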
How it was run: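 HepG2 cells transiently transfected with multiple cis-regulated reporter units; 24 h compound exposure. Reporter mRNA quantified by RT-PCR, 6-FAM primer-extension labeling, HpaI digestion and capillary electrophoresis; bidirectional fitting against DMSO baseline.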

[13] = ATG_DR4_LXR_CIS: Attagene CIS-FACTORIAL HepG2 Assay for human Liver X Receptor (LXR), DR4 submotif (AID 2282929); conditions: HepG2 Attagene DR4 cis-reporter, mRNA transcription; actives raise or lower the signal
How it was run: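 Fluorescence intensity of labelled reporter cDNA fragments, separated by capillary electrophoresis, gives the signal. HepG2 cells bearing cis-regulated reporter constructs were treated 24 h; activity fitted bidirectionally relative to DMSO negative control.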

[14] = target: Aryl hydrocarbon receptor (Homo sapiens) (UniProt P35869); test: ATG_Ahr_CIS: Attagene CIS-FACTORIAL HepG2 Assay for human Aryl Hydrocarbon Receptor (Ahr) (AID 2282930); conditions: HepG2 AhR cis-factorial reporter transcription; actives raise or lower the signal
Sequence of Aryl hydrocarbon receptor (Homo sapiens) (P35869 whole entry, looked up): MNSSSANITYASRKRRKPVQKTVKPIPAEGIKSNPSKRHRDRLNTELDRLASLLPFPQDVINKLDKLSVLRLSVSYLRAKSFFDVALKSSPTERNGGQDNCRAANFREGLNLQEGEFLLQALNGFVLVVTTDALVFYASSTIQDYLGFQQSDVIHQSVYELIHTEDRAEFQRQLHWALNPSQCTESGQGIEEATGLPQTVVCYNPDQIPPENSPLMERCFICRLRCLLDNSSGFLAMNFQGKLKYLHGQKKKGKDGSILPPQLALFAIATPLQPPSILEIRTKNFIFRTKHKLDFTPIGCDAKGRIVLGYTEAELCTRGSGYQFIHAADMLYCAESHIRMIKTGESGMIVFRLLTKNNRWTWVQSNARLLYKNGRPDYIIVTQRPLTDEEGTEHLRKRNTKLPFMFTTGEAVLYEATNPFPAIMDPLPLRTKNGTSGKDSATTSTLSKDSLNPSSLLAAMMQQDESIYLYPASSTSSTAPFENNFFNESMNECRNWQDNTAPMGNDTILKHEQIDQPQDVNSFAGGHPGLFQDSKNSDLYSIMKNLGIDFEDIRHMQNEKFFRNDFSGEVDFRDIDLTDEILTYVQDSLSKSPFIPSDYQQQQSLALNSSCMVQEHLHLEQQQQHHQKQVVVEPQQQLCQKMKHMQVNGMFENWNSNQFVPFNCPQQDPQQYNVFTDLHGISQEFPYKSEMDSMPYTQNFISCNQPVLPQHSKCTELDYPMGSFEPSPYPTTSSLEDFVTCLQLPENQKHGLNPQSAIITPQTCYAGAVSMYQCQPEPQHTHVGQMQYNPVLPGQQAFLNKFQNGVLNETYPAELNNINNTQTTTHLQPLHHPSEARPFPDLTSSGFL
How it was run: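 Read-out: reporter mRNA quantified by RT-PCR with fluorescent primer extension and capillary electrophoresis. Human HepG2 liver cells carried transfected cis-promoter reporter units and were exposed to chemical for 24 h; gain or loss fitted relative to DMSO.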

[15] = ATG_AP_1_CIS: Attagene CIS-FACTORIAL HepG2 Assay for human Activator Protein 1 (AP-1) (AID 2282931); conditions: HepG2 Attagene cis-factorial AP-1 reporter mRNA; actives raise or lower the signal
How it was run: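 Multiplexed HepG2 reporter assay, 24 h dosing. mRNA induction detected by RT-PCR plus capillary electrophoresis. Activity fitted in both directions against DMSO.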

[16] = ATG_AP_2_CIS: Attagene CIS-FACTORIAL HepG2 Assay for human Activator Protein 2 (AP-2) (AID 2282932); conditions: HepG2 AP-2 cis-reporter, Attagene transcription factor profiling; actives raise or lower the signal
How it was run: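 Multiplexed mRNA reporter assay in HepG2: cis-regulated units report endogenous factor activity after 24 h treatment. Fluorescence from capillary electrophoresis of RT-PCR products gives the signal, with DMSO as baseline.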

[17] = target: Retinoic acid receptor alpha (Homo sapiens) (UniProt P10276); test: ATG_DR5_RAR_CIS: Attagene CIS-FACTORIAL HepG2 Assay for human Retinoic Acid Receptor Alpha (RARE), DR5 submotif (AID 2282934); conditions: HepG2 Attagene cis-factorial RARE DR5 reporter, mRNA; actives raise or lower the signal;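 as to AC50: reporter responds to endogenous RAR alpha beta and gamma in HepG2 not RARA alone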
Sequence of Retinoic acid receptor alpha (Homo sapiens) (P10276 whole entry, looked up): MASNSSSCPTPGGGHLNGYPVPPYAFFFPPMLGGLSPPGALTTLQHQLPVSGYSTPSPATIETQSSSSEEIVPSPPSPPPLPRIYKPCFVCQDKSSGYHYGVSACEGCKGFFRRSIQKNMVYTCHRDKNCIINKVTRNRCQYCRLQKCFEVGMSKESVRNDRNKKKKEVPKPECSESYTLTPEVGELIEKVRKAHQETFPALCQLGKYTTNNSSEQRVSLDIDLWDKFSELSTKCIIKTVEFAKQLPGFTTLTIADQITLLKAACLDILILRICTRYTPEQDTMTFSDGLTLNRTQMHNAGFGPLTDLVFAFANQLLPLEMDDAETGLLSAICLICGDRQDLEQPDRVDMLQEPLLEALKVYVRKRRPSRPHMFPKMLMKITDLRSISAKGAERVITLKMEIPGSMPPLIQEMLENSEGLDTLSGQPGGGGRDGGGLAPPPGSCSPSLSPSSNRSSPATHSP
How it was run: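 Read-out: DR5-driven reporter transcript measured by RT-PCR, 6-FAM primer extension, HpaI digest and capillary electrophoresis. Human HepG2 liver cells carry transiently transfected cis-element reporter constructs; dosing lasts 24 h. Gain or loss of signal fitted against DMSO baseline.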

[18] = target: Transcription factor E2F1 (Homo sapiens) (UniProt Q01094); test: ATG_E2F_CIS: Attagene CIS-FACTORIAL HepG2 Assay for human E2F Transcription Factor 1 (AID 2282935); conditions: HepG2 Attagene cis-reporter, E2F reporter RNA transcripts; actives raise or lower the signal
Sequence of Transcription factor E2F1 (Homo sapiens) (Q01094 whole entry, looked up): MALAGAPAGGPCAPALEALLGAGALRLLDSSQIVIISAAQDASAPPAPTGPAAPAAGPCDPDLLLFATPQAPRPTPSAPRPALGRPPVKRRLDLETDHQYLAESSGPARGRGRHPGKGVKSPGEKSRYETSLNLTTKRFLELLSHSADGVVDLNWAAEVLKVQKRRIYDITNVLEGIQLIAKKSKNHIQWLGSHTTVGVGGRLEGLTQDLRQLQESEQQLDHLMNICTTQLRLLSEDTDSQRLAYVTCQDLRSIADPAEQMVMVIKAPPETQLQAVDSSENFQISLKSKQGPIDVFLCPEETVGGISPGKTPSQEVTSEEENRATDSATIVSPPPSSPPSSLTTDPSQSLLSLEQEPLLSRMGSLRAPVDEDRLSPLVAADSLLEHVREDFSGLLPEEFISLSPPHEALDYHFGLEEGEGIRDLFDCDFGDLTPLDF
How it was run: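 Measures reporter transcript levels via RT-PCR with capillary electrophoresis detection in HepG2 cells harboring cis-regulated reporter units; 24 h post-dose; bidirectional curve fitting with DMSO as baseline.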

[19] = ATG_BRE_CIS: Attagene CIS-FACTORIAL HepG2 Assay for human Bone Morphogenetic Protein (BMP) Response Element (BRE) (AID 2282933); conditions: HepG2 BMP response element reporter, Attagene transcription factor profiling; actives raise or lower the signal
How it was run: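 Read-out: reporter mRNA induction quantified by RT-PCR and capillary electrophoresis after 24 h chemical exposure of transfected HepG2 cells. Endogenous factor activity on the BMP response element; gain or loss fitted against DMSO baseline.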

Measured: AC50

CCCSP(=O)(OCC)Oc1ccc(Br)cc1Cl (configuration not stated)
active: [4] 113 µM | [10] 2.33 µM | [11] 1.81 µM | [12] 3.92 µM
inactive: [1] | [2] | [3] | [5] | [6] | [7] | [8] | [9] | [13] | [14] | [15] | [16] | [17] | [18]

CNC(=O)ON=C(C)SC
inactive: [1] | [2] | [3] | [4] | [5] | [6] | [7] | [8] | [9] | [10] | [11] | [12] | [13] | [14] | [15] | [16] | [18]

CCNc1nc(Cl)nc(NC(C)(C)C#N)n1
inactive: [1] | [2] | [3] | [4] | [5] | [6] | [7] | [8] | [9] | [10] | [11] | [12] | [13] | [14] | [15] | [16] | [19] | [18]

CCOP(=S)(Oc1cnc(C(C)(C)C)nc1)OC(C)C (configuration not stated)
inactive: [1] | [2] | [3] | [5] | [6] | [7] | [8] | [10] | [14] | [16] | [18]
active: [4] 66.5 µM | [11] 2.22 µM | [12] 50 µM | [13] 12.9 µM | [15] 62.2 µM | [17] 12 µM

CCOP(=O)(SC(C)CC)N1CCSC1=O (configuration not stated)
inactive: [1] | [2] | [3] | [4] | [5] | [6] | [8] | [10] | [11] | [12] | [13] | [14] | [15] | [16] | [19] | [17] | [18]

C=C(C)[C@H]1Cc2c(ccc3c2O[C@@H]2COc4cc(OC)c(OC)cc4[C@@H]2C3=O)O1
inactive: [4] | [8] | [9] | [13] | [14] | [16] | [18]
active: [1] 1.62 µM | [2] 15.7 µM | [3] 1.15 µM | [5] 12.2 µM | [6] 4.05 µM | [10] 0.0337 µM | [11] 0.0249 µM | [12] 0.0033 µM | [15] 0.0044 µM | [19] 0.0104 µM | [17] 0.0229 µM

COc1cc(OC)nc(Sc2cccc(Cl)c2C(=O)O)n1
inactive: [1] | [2] | [3] | [4] | [5] | [6] | [7] | [8] | [9] | [10] | [11] | [12] | [13] | [15] | [16] | [19] | [18]

CON=C(C(=O)OC)c1ccccc1CON=C(C)c1cccc(C(F)(F)F)c1
inactive: [1] | [2] | [3] | [5] | [6] | [7] | [8] | [10] | [12] | [14] | [15] | [16] | [17] | [18]
active: [4] 0.309 µM | [11] 66.7 µM | [13] 24 µM

N#CSCSC#N
inactive: [1] | [2] | [3] | [4] | [5] | [6] | [7] | [8] | [10] | [11] | [12] | [13] | [14] | [15] | [16] | [19] | [17] | [18]

CC(C)=CC1C(C(=O)OCN2C(=O)C3=C(CCCC3)C2=O)C1(C)C (configuration not stated)
inactive: [1] | [2] | [3] | [4] | [6] | [7] | [8] | [12] | [14] | [16] | [18]
active: [5] 99.3 µM | [10] 38.4 µM | [11] 10.9 µM | [13] 73.6 µM | [15] 71.2 µM | [19] 50 µM

C[N+]1(C)CCCCC1
inactive: [1] | [2] | [3] | [4] | [5] | [6] | [7] | [8] | [9] | [10] | [11] | [12] | [13] | [14] | [15] | [16] | [17] | [18]
